Results reported in PubChem BioAssay (NCATS).
Results filed as inconclusive are left out. The source made the active and inactive calls. The call rests on the fitted dose curve; in most records, active means well fitted curve in the direction sought with a large enough effect; inconclusive means small, poorly fitted or top-dose-only effect, or another doubt; inactive means no such curve, though single readings can be large; an effect the other way counts as inactive or inconclusive.

Assays:
[1] = biological target: Protein phosphatase 1D (Homo sapiens) (UniProt O15297); test: RapidFire Mass Spectrometry qHTS Assay for Modulators of WT P53-Induced Phosphatase 1 (WIP1) (AID 1347424); further: series mostly up to about 63 µM
Procedure, shortened: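 RapidFire MS readout of dephosphorylated VEPPL-S-QETFS product, with 1 uM isotope-labelled peptide standard. Reaction: 10 nM WIP1, 2 uM phosphopeptide substrate, 5 min, room temperature, after 1 h compound preincubation; stopped with 0.5% formic acid.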

[2] = biological target: Protein phosphatase 1D (Homo sapiens) (UniProt O15297); test: Rhodamine-PBP qHTS Assay for Modulators of WT P53-Induced Phosphatase 1 (WIP1) (AID 1347425)
Procedure, shortened: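 WIP1 (5 nM final) was preincubated with compound for 1 hour at room temperature. It then dephosphorylated 10 uM VEPPL-pS-QETFS peptide in Tris-HCl pH 7.5 with 30 mM MgCl2. Released Pi was detected by 10 uM Rh-PBP fluorescence (ex 525/em 598 nm) read at 1-min intervals for 11 min, as delta f1 - f0.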

[3] = Primary qHTS for inhibitors of La Crosse Virus (LACV) - induced cell death in SH-SY5Y cells (AID 1508616);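 further: top concentration of the series differs between compounds; higher means more rescue of cells from virus-induced death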
Procedure, shortened: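 Rescue of virus-induced death was read as ATPLite luminescence after 6 days at 37C, scaled between DMSO wells with LACV and without virus. Cells were SH-SY5Y, 6000/well, infected at 0.01 MOI after compound addition.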

[4] = biological target: Calcium and integrin-binding protein 1 (Homo sapiens) (UniProt Q99828); test: Primary qHTS for Identification of Calcium Integrin Binding Protein 1 (CIB1) Competitor (AID 1508620);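 further: GST tagged CIB1 binding a fluorescein labelled alphaIIb integrin peptide tracer; top concentration of the series differs between compounds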
Procedure, shortened: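 Fluorescence polarization competition: GST-tagged CIB1 (1 uM final) preincubated with compound 15 min at room temperature, then FITC-labelled alphaIIb peptide (100 nM final) added. After 15 min at room temperature, polarization read at Ex 480/Em 540.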

Measured: Potency

Calcium and integrin-binding protein 1 (Homo sapiens), sequence (Q99828 whole entry, looked up): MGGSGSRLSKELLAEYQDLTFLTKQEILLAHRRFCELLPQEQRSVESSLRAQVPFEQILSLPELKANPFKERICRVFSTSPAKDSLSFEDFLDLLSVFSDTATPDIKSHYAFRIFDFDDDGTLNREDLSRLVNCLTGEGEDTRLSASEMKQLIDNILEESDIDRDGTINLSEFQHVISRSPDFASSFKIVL
Protein phosphatase 1D (Homo sapiens), sequence (O15297 whole entry, looked up): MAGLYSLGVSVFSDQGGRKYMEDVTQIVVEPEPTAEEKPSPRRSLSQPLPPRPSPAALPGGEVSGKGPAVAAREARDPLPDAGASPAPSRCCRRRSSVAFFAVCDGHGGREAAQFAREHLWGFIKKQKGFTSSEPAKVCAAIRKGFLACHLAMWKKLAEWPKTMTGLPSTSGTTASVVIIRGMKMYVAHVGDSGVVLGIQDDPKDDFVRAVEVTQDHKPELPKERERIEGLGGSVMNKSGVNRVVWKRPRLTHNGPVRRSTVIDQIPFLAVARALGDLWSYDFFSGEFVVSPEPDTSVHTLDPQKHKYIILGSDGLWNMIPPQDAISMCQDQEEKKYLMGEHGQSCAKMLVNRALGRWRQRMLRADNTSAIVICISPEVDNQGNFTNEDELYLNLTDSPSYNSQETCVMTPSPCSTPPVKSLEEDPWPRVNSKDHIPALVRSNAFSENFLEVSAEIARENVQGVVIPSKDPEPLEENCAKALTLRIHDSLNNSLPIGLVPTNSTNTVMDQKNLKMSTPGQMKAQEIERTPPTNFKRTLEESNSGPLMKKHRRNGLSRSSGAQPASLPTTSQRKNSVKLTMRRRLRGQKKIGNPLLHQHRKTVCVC

CC(C)(C)c1nnc(NS(=O)(=O)c2ccccc2)s1
inactive: all assays above

Brc1ccccc1-c1ccccc1
inactive: all assays above

OC(CCCN1CCCCC1)(c1ccccc1)c1ccccc1
inactive: all assays above

Cc1c(C)c2c(c(C)c1OC(=O)CCC(=O)OCCO)CC[C@@](C)(CCC[C@H](C)CCC[C@H](C)CCCC(C)C)O2
inactive: [1] | [2] | [3]

C[N+]1(CC2COC(c3ccccc3)(c3ccccc3)O2)CCCCC1 (stereo not drawn)
inactive: all assays above

CC(C)(C)CC(=O)OCC(=O)[C@@]1(O)CC[C@H]2[C@@H]3CCC4=CC(=O)C=C[C@]4(C)[C@H]3[C@@H](O)C[C@@]21C
inactive: all assays above

NS(=O)(=O)c1cc(C(=O)NN2C[C@H]3[C@H]4CCC(C4)[C@H]3C2)ccc1Cl
inactive: all assays above

O=C(O)CNC(=O)CNC(=O)CNC(=O)CSC(=O)c1ccccc1
inactive: all assays above

O=P(O)(O)OCC(O)CO (stereo not drawn)
inactive: all assays above

Cn1cc(S(C)=O)c(=O)c2ccc(F)cc21 (stereo not drawn)
inactive: all assays above

Cc1sccc1Br
inactive: all assays above

Nc1c(I)cc(I)c(C(=O)N(CCC(=O)O)c2ccccc2)c1I
inactive: all assays above

Cc1ccc(/C=N/n2c(-c3ccccc3)csc2=S)cc1
inactive: all assays above

CCCC(=O)OCOC(=O)C1=C(C)NC(C)=C(C(=O)OC)C1c1cccc(Cl)c1Cl (stereo not drawn)
inactive: all assays above

CC(C)CCCC(C)NCCC(C)C (stereo not drawn)
inactive: all assays above

CCCCC/C=C\C/C=C\CCCCCCCC(=O)NC(C)c1ccccc1 (stereo not drawn)
inactive: all assays above

CO/N=C(\C(=O)O)c1csc(NC(=O)CCl)n1
inactive: all assays above

CC(=O)N[C@@H](CCC(N)=O)C(=O)O
inactive: all assays above

CC(=O)OCC[N+](C)(C)C
inactive: all assays above

Cc1ccc2ccc(Cl)cc2n1
inactive: all assays above

CC[C@@]1(O)C(=O)OCc2c1cc1n(c2=O)Cc2c-1nc1ccccc1c2/C=N/OC(C)(C)C
inactive: all assays above

COc1ccc([C@@H]2Sc3ccccc3NC(=O)[C@@H]2O)cc1
inactive: all assays above

CCOCCn1c(C2CCN(CCc3ccc(C(C)(C)C(=O)O)cc3)CC2)nc2ccccc21
inactive: all assays above

NC(=O)NC1N=C([O][Al])NC1=O (stereo not drawn)
inactive: all assays above

C[N+](C)(CCOc1ccccc1)Cc1cccs1
inactive: all assays above

O=C(Oc1ccccc1)c1cccc(C(=O)Oc2ccccc2)c1
inactive: all assays above

Nc1ccc2c(c1)CN1C(=O)c3ccccc3C1=N2
inactive: all assays above

N#CSCC(=O)O
inactive: all assays above

Nc1ncnc2c1ncn2Cc1c(F)cccc1Cl
inactive: all assays above

OC1(c2ccccc2)CCNCC1
inactive: all assays above

CCCCCOc1ccccc1/C(=C\SC)n1ccnc1
inactive: all assays above

C[C@H]1NCc2cc(-c3ccc4c(=O)c(C(=O)O)cn(C5CC5)c4c3OC(F)F)ccc21
inactive: all assays above

CC(NN)c1ccccc1 (stereo not drawn)
inactive: all assays above

O=C(OCC1(COC(=O)c2cccnc2)CCCC(COC(=O)c2cccnc2)(COC(=O)c2cccnc2)C1O)c1cccnc1
inactive: all assays above

N#Cc1cc(NC(=O)C(=O)O)c(Cl)c(NC(=O)C(=O)O)c1
inactive: all assays above

Nc1nc2ccccc2n1Cc1ccc(F)cc1
inactive: all assays above

O=C(CCCl)NCCc1ccccc1
inactive: all assays above

C/C(=N\O)[C@@H](C)NCC(C)(C)CN[C@H](C)/C(C)=N/O
inactive: all assays above

O=C(CO)[C@@H](O)[C@H](O)[C@@H](O)CO
inactive: all assays above

CC1CCCCN1CCCOC(=O)c1ccc(OC2CCCCC2)cc1 (stereo not drawn)
inactive: all assays above

CCOc1ccc(NS(=O)(=O)c2ccc(N)cc2)nn1
inactive: all assays above

COC(=O)c1cc(S(N)(=O)=O)ccc1OC
inactive: all assays above

CCOC(=O)C(=O)CCCCCCl
inactive: all assays above

O=c1[nH]c2ccccc2c(=O)n1CCCl
inactive: all assays above

CSCC[C@H](NC(=O)[C@H](Cc1c[nH]c2ccccc12)NC(=O)CCNC(=O)OC(C)(C)C)C(=O)N[C@@H](CC(=O)O)C(=O)N[C@@H](Cc1ccccc1)C(N)=O
inactive: all assays above

COC(=O)c1cc(Cl)c(NC(C)=O)cc1OC
inactive: all assays above

CC(=O)OCC(=O)Nc1cc(C#N)cc(NC(=O)COC(C)=O)c1Cl
inactive: all assays above

CCN1C(=O)c2ccccc2C1Nc1ccc(OCCN2CCCCC2)cc1 (stereo not drawn)
inactive: all assays above

O=C1NCCN1CCN1CCC(c2cn(-c3ccc(F)cc3)c3ccc(Cl)cc23)CC1
inactive: all assays above

CCOC(=O)C(=O)c1csc(NC=O)n1
inactive: all assays above

CCC(=O)O[C@]1(C(=O)COC)[C@@H](C)C[C@H]2[C@@H]3CCC4=CC(=O)C=C[C@]4(C)C3(F)[C@@H](O)C[C@@]21C (stereo partly drawn)
inactive: all assays above
